In PubChem BioAssay AID504452 (The Scripps Research Institute Molecular Screening Center, 2011):
The source made the active and inactive calls. Rule as the data show it: active = activation above about 85%; inactive = the rest.

Target: Peroxisome proliferator-activated receptor gamma (Homo sapiens) (UniProt P37231)
Experiment: PPARg partial agonist activation, primary screen, cell-based, luciferase reporter, luminescence (AID 504452);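 also: Cos-1 cells carrying PPARgamma and a response element luciferase reporter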
Details: at 5 µM, stronger effect = higher value; activation (% of full agonist control): measured here: relative to full agonist control

Chain of Peroxisome proliferator-activated receptor gamma (Homo sapiens) (P37231 whole entry, looked up): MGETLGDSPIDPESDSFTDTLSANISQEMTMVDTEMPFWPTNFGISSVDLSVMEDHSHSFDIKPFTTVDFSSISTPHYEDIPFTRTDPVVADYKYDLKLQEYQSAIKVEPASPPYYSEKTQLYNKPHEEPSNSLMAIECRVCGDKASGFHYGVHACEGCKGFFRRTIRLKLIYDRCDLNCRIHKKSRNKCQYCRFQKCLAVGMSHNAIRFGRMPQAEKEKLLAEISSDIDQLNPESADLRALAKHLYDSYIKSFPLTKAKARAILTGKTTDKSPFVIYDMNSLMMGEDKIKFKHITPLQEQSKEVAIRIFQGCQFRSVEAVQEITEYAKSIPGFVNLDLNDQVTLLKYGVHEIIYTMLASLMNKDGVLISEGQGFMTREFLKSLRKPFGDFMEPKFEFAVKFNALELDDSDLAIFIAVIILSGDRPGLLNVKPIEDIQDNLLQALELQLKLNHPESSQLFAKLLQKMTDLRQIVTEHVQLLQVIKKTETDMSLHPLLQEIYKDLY

Row | SMILES | activation (% of full agonist control) | activation (% of partial agonist control)
1 | N=c1c(C(=O)NCCc2ccccc2)cc2c(=O)n3ccccc3nc2n1CC1CCCO1 (configuration not stated) | 34.6% | 76.7% (inactive)
2 | CSCc1c(C(=O)Nc2ccc(N3CCOCC3)cc2)oc2ccccc12 | 33.5% | 74.2% (inactive)
3 | Cc1cc(N2C(=O)C(O)=C(C(=O)c3ccco3)C2c2cccc(Cl)c2)no1 (configuration not stated) | 25.2% | 55.9% (inactive)
4 | O=C(C1=C(O)C(=O)N(c2nc3ccc(Cl)cc3s2)C1c1ccco1)c1ccco1 (configuration not stated) | 42.1% | 93.2% (active)
5 | CCC(=O)c1ccc(OCC(=O)OC(C)C(=O)Nc2c(C)n(C)n(-c3ccccc3)c2=O)cc1 (configuration not stated) | 40.4% | 89.5% (active)
6 | Nc1ccc(-n2c(N)c(C(=O)NCc3ccc4c(c3)OCO4)c3nc4ccccc4nc32)cc1 | 26.3% | 58.3% (inactive)
7 | Cc1ccc2nc(N3C(=O)C(O)=C(C(=O)c4ccc(C)o4)C3c3ccc(O)cc3)sc2c1 (configuration not stated) | 37% | 81.9% (inactive)
8 | O=c1[nH]c2cc3c(cc2cc1CN(Cc1ccccc1)Cc1nnnn1Cc1ccco1)OCCO3 | 35.1% | 77.6% (inactive)
9 | COc1ccc(S(=O)(=O)N2CCCCC2)cc1NC(=O)C1CSC2(C)CCC(=O)N12 (configuration not stated) | 40.2% | 89% (active)
10 | O=C(C1=C(O)C(=O)N(CCN2CCOCC2)C1c1ccc(Cl)cc1)c1cc2ccccc2o1 (configuration not stated) | 37.3% | 82.6% (inactive)
11 | CC(C(=O)N1CCN(c2ccccc2)CC1)N1C(=O)C2CC=CCC2C1=O (configuration not stated) | 32.1% | 71.1% (inactive)
12 | COc1cc(/C=C(\NC(=O)c2ccccc2)C(=O)NC(C(=O)O)c2ccccc2)cc(OC)c1OC (configuration not stated) | 39.8% | 88% (active)
13 | CN(CCNC(=O)C1CCCN(c2ncnc3c2nc2n3CCCCC2)C1)Cc1ccccc1 (configuration not stated) | 49% | 109% (active)
14 | COc1ccc2c(c1)c(=O)c(C(=O)c1ccc(C)cc1)cn2CC(=O)Nc1ccc(F)cc1 | 45% | 99.5% (active)
15 | CN1C(=O)COc2ccc(C(=O)c3oc4ccccc4c3-c3cnc4c(c3)COc3ccccc3-4)cc21 | 8.28% | 18.3% (inactive)
16 | COc1ccc(N2C(=O)C(=O)/C(=C(/O)c3ccc(C)cc3)C2c2cccnc2)cc1 (configuration not stated) | 28.8% | 63.8% (inactive)
